# Test results: PubChem BioAssay (EPA / NIEHS)
# Results filed as inconclusive are left out. Activity calls are given as the source filed them. Rule for the calls: active = hit-call score of the fitted dose curve at least 0.9, where 1 is the maximum; inconclusive = response in the unintended direction; inactive = score below 0.9.
# Molecular target: Glycogen synthase kinase-3 beta (Homo sapiens) (UniProt P49841)
# Experiment: NVS_ENZ_hGSK3b: NovaScreen (NVS) Enzymatic Assay for human Glycogen Synthase Kinase-3 beta (GSK3b) (AID 2283165)
# In short: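 Recombinant enzyme with specific fluorescent substrate, 1 h, product separated by electrophoretic mobility shift. Primary duplicate screen at 25 uM; actives (e.g. 30% inhibition) followed in singleton concentration-response to 50 uM. Signal loss fitted versus DMSO.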
# Glycogen synthase kinase-3 beta (Homo sapiens), sequence (P49841 whole entry, looked up): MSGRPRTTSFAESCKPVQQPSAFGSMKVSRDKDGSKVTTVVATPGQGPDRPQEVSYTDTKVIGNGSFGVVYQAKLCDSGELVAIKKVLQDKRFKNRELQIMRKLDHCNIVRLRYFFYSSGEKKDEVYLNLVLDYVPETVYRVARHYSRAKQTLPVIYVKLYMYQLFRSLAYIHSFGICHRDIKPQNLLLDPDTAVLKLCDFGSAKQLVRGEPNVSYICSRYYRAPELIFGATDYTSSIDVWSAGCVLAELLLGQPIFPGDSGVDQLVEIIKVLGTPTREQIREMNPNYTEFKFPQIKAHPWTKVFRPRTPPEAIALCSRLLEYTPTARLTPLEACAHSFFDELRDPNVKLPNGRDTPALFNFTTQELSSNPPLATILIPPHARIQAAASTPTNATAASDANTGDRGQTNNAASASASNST
row,Structure (SMILES),outcome
1,CCCCCCCCCCCCO,inactive
2,Oc1ccccc1,inactive
3,O=c1ccc2ccccc2o1,inactive
4,OC12N=C(c3ccccc3)SC1Cc1cc(Cl)ccc12 (centres undefined),inactive
5,CC1=CC(=O)/C(=C(/C)O)C(=O)O1,inactive
6,Clc1cc(Cl)c2c(c1)N=C1CCCCCN1C2,inactive

# Molecular target: human Janus Kinase 2 (Jak2), JAK2 (gene 3717) (UniProt O60674)
# Sequence (O60674 whole entry, looked up): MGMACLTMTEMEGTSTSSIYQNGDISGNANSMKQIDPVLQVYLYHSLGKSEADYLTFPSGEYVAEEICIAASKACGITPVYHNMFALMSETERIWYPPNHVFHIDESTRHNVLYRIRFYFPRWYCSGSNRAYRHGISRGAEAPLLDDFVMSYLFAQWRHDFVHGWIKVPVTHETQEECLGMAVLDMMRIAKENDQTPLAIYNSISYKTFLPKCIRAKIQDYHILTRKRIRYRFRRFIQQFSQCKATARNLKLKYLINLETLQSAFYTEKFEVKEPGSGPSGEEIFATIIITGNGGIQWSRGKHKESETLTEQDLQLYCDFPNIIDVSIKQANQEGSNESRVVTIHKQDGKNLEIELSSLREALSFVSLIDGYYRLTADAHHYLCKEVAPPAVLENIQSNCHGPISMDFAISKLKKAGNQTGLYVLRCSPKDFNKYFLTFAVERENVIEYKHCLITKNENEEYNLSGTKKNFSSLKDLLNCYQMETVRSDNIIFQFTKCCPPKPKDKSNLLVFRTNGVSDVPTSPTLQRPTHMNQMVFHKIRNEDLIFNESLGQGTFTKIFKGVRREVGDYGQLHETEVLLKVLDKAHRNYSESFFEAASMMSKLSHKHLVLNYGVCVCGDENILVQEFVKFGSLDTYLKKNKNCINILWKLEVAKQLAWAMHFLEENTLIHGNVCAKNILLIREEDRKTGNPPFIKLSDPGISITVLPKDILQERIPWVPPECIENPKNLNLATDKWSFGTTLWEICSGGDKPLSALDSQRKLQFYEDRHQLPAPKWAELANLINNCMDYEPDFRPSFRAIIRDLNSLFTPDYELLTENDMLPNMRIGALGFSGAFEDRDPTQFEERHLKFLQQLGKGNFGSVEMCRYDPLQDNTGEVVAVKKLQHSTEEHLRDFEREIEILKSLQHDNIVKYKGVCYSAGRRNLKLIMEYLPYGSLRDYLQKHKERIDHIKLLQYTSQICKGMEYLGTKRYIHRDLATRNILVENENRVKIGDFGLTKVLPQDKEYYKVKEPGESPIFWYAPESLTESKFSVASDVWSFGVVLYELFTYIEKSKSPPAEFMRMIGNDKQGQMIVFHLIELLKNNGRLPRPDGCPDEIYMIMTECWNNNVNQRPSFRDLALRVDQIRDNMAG
# Experiment: NVS_ENZ_hJak2: NovaScreen (NVS) Enzymatic Assay for human Janus Kinase 2 (Jak2) (AID 2283169)
# Method: NVS_ENZ_hJak2 is a biochemical, single-readout assay that uses extracted gene-proteins in a cell-free assay. Measurements were taken 1 hour after chemical dosing in a 384-well plate.NVS_ENZ_hJak2 is one of one assay component(s) measured or calculated from the NVS_ENZ_hJak2 assay. It is designed to make measurements of enzyme activity, a form of enzyme reporter, as detected with fluorescence intensity signals by Fluorescence and electrophoretic mobility shift technology.Data from the assay component NVS_ENZ_hJak2 was analyzed into 1 assay endpoint. This assay endpoint, NVS_ENZ_hJak2, was analyzed in the positive analysis fitting direction relative to DMSO as the negative control and baseline of activity. Using a type of enzyme reporter, loss-of-signal activity can be used to understand changes in the enzymatic activity as they relate to the gene JAK2. Furthermore, this assay endpoint can be referred to as a primary readout, because this assay has produced multiple assay endpoints where this one serves a enzymatic activity function. To generalize the intended target to other relatable targets, this assay endpoint is annotated to the kinase intended target family, where the subfamily is non-receptor tyrosine kinase.
# Binding assays used specific radioligands (tritiated, iodinated) with non-radioactive competitive displacement ligands in agonist or antagonist protocols (as indicated) and various reference compounds and inhibitors to titrate specific binding to receptors and transporters. Most enzyme assays (CYPs, kinases, phosphatases, proteases, HDACs) used recombinant protein and specific substrates (fluorescence mostly, some colorimetric and radioactive) and inhibitors, followed by a biochemical separation of substrate and product. All assays for the biochemical HTS were initially run in duplicate at a single concentration (10 uM for CYP450 assays and 25 uM for all others). Assay-chemical combinations meeting a pre-defined threshold (e.g., 30% inhibition and other criteria defined below) were then run in singleton concentration-response format with maximum concentration of 20 uM for CYPs and 50 uM for all others. Each assay was run with positive and negative controls, and concurrent controls on every plate. The follow-up (secondary) screen tested active chemical-pairs in concentration series, as well as a few additional assays not tested in the primary screen, some selected negative inactives, and several cases re-run in the concentration series for confirmatory purposes.
row,Structure (SMILES),outcome
1,O=C(OCCCCCCOC(=O)c1ccccc1)c1ccccc1,inactive
2,O=C(O)c1ccccc1C(=O)OCc1ccccc1,inactive
3,CCO[Si](CCCNC(N)=O)(OCC)OCC,inactive
